Results from PubChem BioAssay (Tox21).
Values joined by “and” are separate entries in the source; they are usually repeats but may differ in a detail not shown here. Equal entries are not always repeated. Inconclusive results are not listed. Entries that show only a call come without a potency. Where a structure was tested more than once in an assay, its records may differ in their call. Active and inactive are the calls of the source. Unless noted, calls come from the whole dose curve.

Assays:
[1] = Nuclear factor erythroid 2-related factor 2/antioxidant responsive element (Nrf2/ARE) small molecule agonists: qHTS cell viability counter screen in human keratinocytes (AID 1919968; active = well fitted curve in the direction sought with a large enough effect in the repeat runs; an effect the other way counts as inactive or inconclusive; note: nearly all actives have a fitted effect of over 55% in size)
Summary of the method: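 Cells of the KeratinoSens line were plated at 1,500 per well and left for 5 h before compound transfer from DMSO stocks. After a 23 h incubation (37 C, 5% CO2), CellTiter-Fluor was added. Signal was taken as fluorescence intensity 1 h later.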

[2] = Nuclear factor erythroid 2-related factor 2/antioxidant responsive element (Nrf2/ARE) small molecule agonists: luciferase reporter gene qHTS assay in human keratinocytes (AID 1919969); note: nearly all actives have a fitted effect of over 35% in size
[3] = target: Gonadotropin-releasing hormone receptor (Homo sapiens) (UniProt P30968); experiment: Human gonadotropin-releasing hormone receptor (GnRHR) small molecule agonists, calcium flux assay in GnRHR-HEK293 cells (AID 1920063); note: nearly all actives have a fitted effect of over 35% in size
Summary of the method: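 Compounds dissolved in DMSO are pin-transferred onto dye-loaded GnRHR-HEK293 cells, which were seeded 18 h before at 37 C/5% CO2. Calcium signal is read as fluorescence intensity at 1 s intervals for 3 min.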

[4] = target: KiSS-1 receptor (Homo sapiens) (UniProt Q969F8); experiment: Human kisspeptin (KISS1R) small molecule agonists, calcium flux assay in KISS1R-HEK293 cells (AID 1920064; active = well fitted curve in the direction sought with a large enough effect in the repeat runs; an effect the other way counts as inactive or inconclusive)
Summary of the method: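 Cell line: HEK293, stable human KISS1R. Dye loading 1 h at 37 C after 18 h culture. Read: kinetic fluorescence, 480/540 nm, 3 min at 1 s intervals.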

[5] = G protein-coupled receptor (GPCR) small molecule agonists, calcium flux assay: HEK293 wild type cell line counter screen (AID 1920065)
Summary of the method: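 Tox21 10K compounds, 15 concentrations each in triplicate, pin-transferred in DMSO onto dye-loaded cells; kinetic read at 480/540 nm for 3 min, 1 s intervals.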

[6] = p53 small molecule agonists, cell-based qHTS assay with human liver microsomes (AID 1963577);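 note: p53 response element beta-lactamase reporter cells with liver microsomes plus NADPH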
Summary of the method: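 p53RE-bla cells; 5 h settle, 37 C/5% CO2; cpd + HLM 0.5 mg/mL + NADPH 0.5 mg/mL (final); 16 h 37 C; LiveBLAzer 2 h RT dark; fluorescence readout.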

[7] = p53 small molecule agonists, cell-based qHTS assay with rat liver microsomes (AID 1963578)
Summary of the method: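 Rat liver microsome activation: microsomes 0.5 mg/mL, NADPH 0.5 mg/mL final; p53RE-bla cells, 16 h 37 C; LiveBLAzer readout, 2 h RT dark.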

[8] = p53 small molecule agonists, cell-based qHTS assay with human liver microsomes: qHTS cell viability counter screen (AID 1963579); note: nearly all actives have a fitted effect of over 45% in size
Summary of the method: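 Luminescent CellTiter-Glo read-out, 30 min at room temperature, gauged cytotoxicity in p53RE-bla cells exposed 16 h at 37 C to DMSO-dissolved compounds with metabolic activation by human liver microsomes and NADPH, each 0.5 mg/mL final.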

[9] = p53 small molecule agonists, cell-based qHTS assay with rat liver microsomes: qHTS cell viability counter screen (AID 1963580); note: nearly all actives have a fitted effect of over 45% in size
Summary of the method: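 Cytotoxicity counter screen: intracellular ATP measured by CellTiter-Glo luminescence in the same wells as the beta-lactamase reporter read, on HCT-116 p53RE-bla cells exposed 16 h at 37 C to compounds with rat liver microsomes and NADPH, each 0.5 mg/mL final.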

[10] = p53 small molecule agonists, cell-based qHTS assay: qHTS cell viability counter screen (AID 1963581); note: nearly all actives have a fitted effect of over 45% in size
Summary of the method: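 ATP content measured by luminescence in HCT-116 p53RE-bla cells treated 16 h at 37 C, same wells as the reporter screen.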

[11] = p53 small molecule agonists, cell-based qHTS assay (AID 1963582; active = well fitted activation curve with a large enough effect in the signal ratio in the repeat runs, not every such curve was filed as active; the % refers to the signal ratio)
Summary of the method: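 16 h compound exposure (37 C) of p53 response element–bla cells, preceded by 5 h recovery at 37 C/5% CO2; read-out via LiveBLAzer B/G FRET substrate, 2 h RT, fluorescence intensity.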

[12] = cAMP Responsive Elements (CRE) small molecule agonists, cell-based qHTS assay (AID 1963590)
Summary of the method: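 HEK 293T cells stably bearing CRE-bla were plated at 2,000 cells per well and rested 18 h. Compounds, positive controls or DMSO were added for 3 h at 37 C. LiveBLAzer B/G substrate was then loaded for 2 h at room temperature.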

[13] = cAMP Responsive Elements (CRE) small molecule antagonists, cell-based qHTS assay (AID 1963591; active = well fitted inhibition curve with a large enough effect in the signal ratio in the repeat runs, not every such curve was filed as active; the % refers to the signal ratio)
Summary of the method: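 First, CRE-bla HEK293T cells settled 18 h at 37 C. Next, compound and 0.25 uM final NKH477 were applied for 3 h. Last, LiveBLAzer B/G substrate was loaded for 2 h at room temperature.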

[14] = target: Beta-2 adrenergic receptor (Homo sapiens) (UniProt P07550); experiment: Adrenergic beta2 receptor (ADRB2) small molecule antagonists, cell-based qHTS assay (AID 1963592); note: series mostly up to about 92 µM; nearly all actives have a fitted effect of over 50% in size
Summary of the method: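 Assay format: CHO-ADRB2 cells, 18-20hr seeding at 37C/5% CO2, then compound plus 1nM isoproterenol agonist mix for 0.5hr RT. Homogeneous time-resolved fluorescence cAMP detection after 1hr, expressed as 665/615 nm ratio.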

[15] = target: Beta-2 adrenergic receptor (Homo sapiens) (UniProt P07550); experiment: Adrenergic beta2 receptor (ADRB2) small molecule agonists, cell-based qHTS assay (AID 1963593);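 note: CHO cells stably overexpressing human ADRB2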
Summary of the method: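 CHO cells stably over-expressing ADRB2 were plated overnight at 37C, then dosed with compounds plus a stimulation mix containing 100uM IBMX and 25uM Ro-20-1724 for 0.5hr at room temperature. cAMP was measured by HTRF competition, 1hr.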

[16] = target: D(2) dopamine receptor (Homo sapiens) (UniProt P14416); experiment: Dopamine D2 receptor (DRD2) small molecule agonists, cell-based qHTS assay (AID 1963594); note: nearly all actives have a fitted effect of over 35% in size
Summary of the method: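 HEK293 cells stably expressing human DRD2, pre-treated with PDE inhibitor Ro20-1724 (0.1 mM final) and compound 10 min at room temperature, then stimulated with NKH477 (200nM […]) for 30 min. cAMP read by HTRF (665/620 nm).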

[17] = target: D(2) dopamine receptor (Homo sapiens) (UniProt P14416); experiment: Dopamine D2 receptor (DRD2) small molecule antagonists, cell-based qHTS assay (AID 1963595; active = well fitted inhibition curve with a large enough effect in the signal ratio in the repeat runs, with a control signal flat; the % refers to the signal ratio; note: potency is the fitted concentration of half-maximal effect)
Summary of the method: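 In this cell-based antagonist screen, compounds act for 10 min at room temperature before a 30 min challenge with 12 nM quinpirole and 200 nM NKH477. cAMP is quantified by HTRF competition in DRD2-HEK293 cells containing 0.1 mM Ro20-1724.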

[18] = target: 5-hydroxytryptamine receptor 2A (Homo sapiens) (UniProt P28223); experiment: 5-hydroxytryptamine receptor 2A (HTR2A) small molecule agonists, cell-based qHTS assay (AID 1963587); note: nearly all actives have a fitted effect of over 30% in size
Summary of the method: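 CHO cells stably expressing human HTR2A, plated 18 h, loaded with calcium dye 1 h at 37 C. Agonist mode: compounds added and intracellular calcium fluorescence recorded kinetically for 2 min at 1 sec intervals.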

[19] = target: Muscarinic acetylcholine receptor M1 (Homo sapiens) (UniProt P11229); experiment: Cholinergic receptor muscarinic 1 (CHRM1) small molecule antagonists, cell-based qHTS assay (AID 1963588); note: nearly all actives have a fitted effect of over 40% in size
Summary of the method: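 Compounds were tested at 15 concentrations in three independent runs. Dye-loaded CHRM1-CHO cells were exposed 5 min at room temperature before stimulation by acetylcholine added at 50nM. Intracellular calcium was read kinetically on FDSS for 3 min.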

[20] = target: Muscarinic acetylcholine receptor M1 (Homo sapiens) (UniProt P11229); experiment: Cholinergic receptor muscarinic 1 (CHRM1) small molecule agonists, cell-based qHTS assay (AID 1963589); note: nearly all actives have a fitted effect of over 35% in size
Summary of the method: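 Homogeneous fluorescence calcium flux, agonist mode. Human M1-expressing CHO cells; compound dosed at 15 concentrations, three independent runs; signal sampled every 1 sec.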

Chain of D(2) dopamine receptor (Homo sapiens) (P14416 whole entry, looked up): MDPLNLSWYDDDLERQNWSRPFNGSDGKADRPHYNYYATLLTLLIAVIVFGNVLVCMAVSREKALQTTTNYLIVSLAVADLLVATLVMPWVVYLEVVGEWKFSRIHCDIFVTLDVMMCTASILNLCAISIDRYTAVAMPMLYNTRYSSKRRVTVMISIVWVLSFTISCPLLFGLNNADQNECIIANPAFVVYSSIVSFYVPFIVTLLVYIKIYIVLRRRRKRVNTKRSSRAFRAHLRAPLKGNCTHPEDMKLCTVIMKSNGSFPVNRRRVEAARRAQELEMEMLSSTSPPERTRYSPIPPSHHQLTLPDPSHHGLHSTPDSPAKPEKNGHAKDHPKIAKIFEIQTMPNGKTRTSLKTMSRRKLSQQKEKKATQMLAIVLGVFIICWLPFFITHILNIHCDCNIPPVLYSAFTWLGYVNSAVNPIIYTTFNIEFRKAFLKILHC
Chain of Beta-2 adrenergic receptor (Homo sapiens) (P07550 whole entry, looked up): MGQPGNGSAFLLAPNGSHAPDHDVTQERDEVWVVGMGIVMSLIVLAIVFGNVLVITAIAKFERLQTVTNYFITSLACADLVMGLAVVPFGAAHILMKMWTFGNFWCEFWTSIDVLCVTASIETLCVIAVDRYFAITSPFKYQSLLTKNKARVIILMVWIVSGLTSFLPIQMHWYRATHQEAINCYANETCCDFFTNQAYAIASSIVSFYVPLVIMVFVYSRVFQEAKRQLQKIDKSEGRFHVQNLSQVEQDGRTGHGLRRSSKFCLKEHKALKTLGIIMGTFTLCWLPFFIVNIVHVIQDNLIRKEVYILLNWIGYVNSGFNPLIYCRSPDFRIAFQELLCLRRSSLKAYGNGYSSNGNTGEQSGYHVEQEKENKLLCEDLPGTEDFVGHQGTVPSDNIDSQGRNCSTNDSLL
Chain of Muscarinic acetylcholine receptor M1 (Homo sapiens) (P11229 whole entry, looked up): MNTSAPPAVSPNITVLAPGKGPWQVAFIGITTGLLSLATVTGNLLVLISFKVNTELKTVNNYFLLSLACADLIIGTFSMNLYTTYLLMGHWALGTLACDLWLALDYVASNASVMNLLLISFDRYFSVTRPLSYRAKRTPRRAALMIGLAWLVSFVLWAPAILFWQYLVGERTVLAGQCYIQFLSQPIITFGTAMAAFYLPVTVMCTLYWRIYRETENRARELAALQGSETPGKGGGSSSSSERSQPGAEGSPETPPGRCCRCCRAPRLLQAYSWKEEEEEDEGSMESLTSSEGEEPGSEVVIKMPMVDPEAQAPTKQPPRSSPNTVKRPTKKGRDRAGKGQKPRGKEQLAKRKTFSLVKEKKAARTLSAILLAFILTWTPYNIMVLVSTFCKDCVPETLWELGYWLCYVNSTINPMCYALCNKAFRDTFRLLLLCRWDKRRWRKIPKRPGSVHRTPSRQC
Chain of KiSS-1 receptor (Homo sapiens) (Q969F8 whole entry, looked up): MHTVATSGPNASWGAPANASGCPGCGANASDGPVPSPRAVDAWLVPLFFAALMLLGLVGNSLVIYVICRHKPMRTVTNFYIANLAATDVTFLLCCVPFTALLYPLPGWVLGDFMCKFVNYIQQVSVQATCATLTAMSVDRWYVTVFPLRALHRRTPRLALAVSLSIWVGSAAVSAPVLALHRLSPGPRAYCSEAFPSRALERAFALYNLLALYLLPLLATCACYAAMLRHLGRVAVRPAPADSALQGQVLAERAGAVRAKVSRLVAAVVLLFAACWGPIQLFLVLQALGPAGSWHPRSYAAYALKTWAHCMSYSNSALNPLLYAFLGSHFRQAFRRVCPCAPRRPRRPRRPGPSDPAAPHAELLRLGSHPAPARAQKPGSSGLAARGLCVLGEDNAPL
Chain of Gonadotropin-releasing hormone receptor (Homo sapiens) (P30968 whole entry, looked up): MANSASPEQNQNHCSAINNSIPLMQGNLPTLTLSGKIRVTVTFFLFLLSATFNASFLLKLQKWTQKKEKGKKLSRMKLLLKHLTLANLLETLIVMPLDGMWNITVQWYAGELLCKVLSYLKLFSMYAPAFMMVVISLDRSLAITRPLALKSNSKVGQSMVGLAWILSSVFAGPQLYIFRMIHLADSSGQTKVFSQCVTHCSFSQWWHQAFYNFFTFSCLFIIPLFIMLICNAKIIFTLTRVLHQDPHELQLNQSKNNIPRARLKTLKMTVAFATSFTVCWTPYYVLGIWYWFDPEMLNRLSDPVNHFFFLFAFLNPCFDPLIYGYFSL
Chain of 5-hydroxytryptamine receptor 2A (Homo sapiens) (P28223 whole entry, looked up): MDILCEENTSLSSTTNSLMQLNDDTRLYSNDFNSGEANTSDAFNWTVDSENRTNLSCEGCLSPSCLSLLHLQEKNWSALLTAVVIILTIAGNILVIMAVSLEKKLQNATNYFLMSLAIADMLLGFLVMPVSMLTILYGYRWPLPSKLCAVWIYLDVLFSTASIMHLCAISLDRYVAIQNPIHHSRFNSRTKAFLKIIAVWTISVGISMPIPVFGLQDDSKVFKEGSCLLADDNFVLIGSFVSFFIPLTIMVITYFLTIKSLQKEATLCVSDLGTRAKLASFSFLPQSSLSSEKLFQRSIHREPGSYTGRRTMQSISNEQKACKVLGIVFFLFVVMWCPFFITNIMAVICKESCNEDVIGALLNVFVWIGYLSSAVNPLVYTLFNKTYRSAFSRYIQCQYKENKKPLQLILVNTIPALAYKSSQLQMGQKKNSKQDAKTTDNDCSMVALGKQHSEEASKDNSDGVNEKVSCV

SMILES	Potency [1]	Potency [2]	Potency [3]	Potency [4]	Potency [5]	Potency [6]	Potency [7]	Potency [8]	Potency [9]	Potency [10]	Potency [11]	Potency [12]	Potency [13]	Potency [14]	Potency [15]	Potency [16]	Potency [17]	Potency [18]	Potency [19]	Potency [20]
CCc1cccc2c3c([nH]c12)C(CC)(CC(=O)O)OCC3 (stereo unspecified)	inactive	inactive	inactive	inactive	inactive	inactive	inactive	inactive	inactive	inactive	inactive	inactive	inactive	inactive	inactive	inactive	inactive and 23.7 µM (active)			
CC(O)C(=O)O (stereo unspecified)	inactive	inactive	inactive	inactive	inactive	inactive	inactive	inactive	inactive	inactive	inactive	inactive	inactive	inactive	inactive	inactive	inactive			
O=C1CCC(N2C(=O)c3ccccc3C2=O)C(=O)N1 (stereo unspecified)	inactive	inactive	inactive	inactive	inactive	inactive	inactive	inactive	inactive	inactive	inactive	inactive	inactive	inactive		inactive	inactive			
COCCc1ccc(OCC(O)CNC(C)C)cc1 (stereo unspecified)	inactive	inactive	inactive	inactive	inactive	inactive	inactive	inactive	inactive	inactive	inactive	inactive	inactive				inactive			
NC(CO)(CO)CO	inactive	inactive	inactive	inactive	inactive	inactive	inactive	inactive	inactive	inactive	inactive	inactive	inactive	inactive		inactive	inactive			
C[C@]12C=CC(=O)C=C1CC[C@@H]1[C@@H]2C(=O)C[C@@]2(C)[C@H]1CC[C@]2(O)C(=O)CO	inactive	inactive	inactive	inactive	inactive	inactive	inactive	inactive	inactive	inactive	inactive	inactive	inactive	inactive	inactive	inactive	inactive			
CC(=O)CCC=C(C)C	inactive	inactive	inactive	inactive	inactive	inactive	inactive	inactive	inactive	inactive	inactive	inactive	inactive		inactive	inactive	inactive	inactive	inactive	inactive
C/C=C/c1ccc(OCC)c(O)c1	inactive	inactive	inactive	inactive	inactive	inactive	inactive	inactive	inactive	inactive	inactive	inactive	inactive	inactive	inactive	inactive	inactive	inactive	inactive	inactive
CCOc1ccc(NC(=O)CC(C)O)cc1 (stereo unspecified)	inactive	inactive	inactive	inactive	inactive	inactive	inactive	inactive	inactive	inactive	inactive	inactive		inactive	inactive	inactive	inactive	inactive	inactive	inactive
NC(N)=NC(=O)c1nc(Cl)c(N)nc1N	inactive	inactive	inactive	inactive	inactive	inactive	inactive	inactive	inactive	inactive	inactive	inactive		inactive	inactive	inactive	inactive			
C#C[C@]1(O)CC[C@H]2[C@@H]3CCC4=CC(=O)CC[C@@H]4[C@H]3CC[C@@]21CC	inactive	inactive	inactive	inactive	inactive	inactive	inactive	inactive	inactive	inactive	inactive	inactive		inactive	inactive	inactive	inactive			
CC(C)=CCl	inactive	inactive	inactive	inactive	inactive	inactive	inactive	inactive	inactive	inactive	inactive	inactive	inactive	inactive			inactive	inactive	inactive	inactive
OC[C@@H](O)[C@H](O)[C@H](O)[C@@H](O)CO	inactive	inactive	inactive	inactive	inactive	inactive	inactive	inactive	inactive	inactive	inactive	inactive	inactive	inactive			inactive			
CN1C(C(=O)Nc2ccccn2)=C(O)c2ccccc2S1(=O)=O	inactive	inactive	inactive	inactive	inactive	inactive	inactive	inactive	inactive	inactive	inactive	inactive	inactive	inactive		inactive				
O=c1ccc2ccccc2o1	inactive	inactive	inactive	inactive	inactive	inactive	inactive	inactive	inactive	inactive	inactive	inactive	inactive	inactive		inactive				
COc1ccc2[nH]cc(CCNC(C)=O)c2c1	inactive	inactive	inactive	inactive	inactive	inactive	inactive	inactive	inactive	inactive	inactive	inactive	inactive	inactive		inactive	inactive			
